# Records with an inconclusive call do not appear. Entries that show only a call come without a potency. A number with no mark means an inactive call. Activity calls are given as the source filed them. Unless noted, calls come from the whole dose curve; as a rule, active = well fitted curve in the direction sought with a large enough effect in the repeat runs; inconclusive = weak or mixed curves; inactive = no such curve, though single readings can be large; an effect the other way counts as inactive or inconclusive.
# What was measured:
# [1] = target: Retinoic acid receptor RXR-alpha (Homo sapiens) (UniProt P19793); experiment: qHTS assay to identify small molecule agonists of the RXR signaling pathway (AID 1159527; calls by dose curve; note: nearly all actives have a fitted effect of over 35% in size)
# Sequence of Retinoic acid receptor RXR-alpha (Homo sapiens) (P19793 whole entry, looked up): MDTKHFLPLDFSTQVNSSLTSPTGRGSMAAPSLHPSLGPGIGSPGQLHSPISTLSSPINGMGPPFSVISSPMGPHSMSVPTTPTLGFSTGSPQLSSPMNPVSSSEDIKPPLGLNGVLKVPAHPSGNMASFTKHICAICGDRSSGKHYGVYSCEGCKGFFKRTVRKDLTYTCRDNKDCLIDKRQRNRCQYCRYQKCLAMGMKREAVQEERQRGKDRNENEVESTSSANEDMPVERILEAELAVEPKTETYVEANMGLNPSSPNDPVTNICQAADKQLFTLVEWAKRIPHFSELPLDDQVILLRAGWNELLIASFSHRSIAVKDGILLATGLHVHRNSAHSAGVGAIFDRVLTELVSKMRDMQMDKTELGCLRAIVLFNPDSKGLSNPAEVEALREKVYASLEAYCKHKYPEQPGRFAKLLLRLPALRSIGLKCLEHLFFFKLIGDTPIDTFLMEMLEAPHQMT
# Procedure, shortened: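 Reporter activation is measured as beta-lactamase activity via FRET substrate cleavage (emission 460/530 nm) in HEK 293T cells expressing an RXR-alpha-driven bla construct, following 16 hr compound exposure at 37 C.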
# [2] = qHTS assay to identify small molecule agonists of the RXR signaling pathway - cell viability counter screen (AID 1159529); note: series mostly up to about 77 µM; nearly all actives have a fitted effect of over 50% in size
# Procedure, shortened: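 Tox21 10K compounds were tested for cytotoxicity against GeneBLAzer RXR-alpha HEK 293T cells grown in 2% charcoal-stripped FBS. Exposure lasted 16 hr at 37 C, 5% CO2; viability read by CellTiter-Glo luminescence.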
# [3] = qHTS assay to identify small molecule antagonists of the retinoid acid receptor (RAR) signaling pathway - cell viability counter screen (AID 1159551); note: nearly all actives have a fitted effect of over 35% in size
# Procedure, shortened: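 Cytotoxicity counter screen: ATP content quantified by CellTiter-Glo luminescence in C3RL4 cells treated 6 hr at 37 C with compound and retinol (1 uM final). Cells plated at 1,000/well and cultured overnight before dosing.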
# [4] = qHTS assay to identify small molecule antagonists of the retinoic acid receptor (RAR) signaling pathway (AID 1159552; note: nearly all actives have a fitted effect of over 50% in size)
# Procedure, shortened: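 Overnight-plated C3RL4 reporter cells get compound, then retinol to 1 uM final; plates sit 6 hr at 37 C, 5% CO2. A luciferase reagent is added and light output recorded after 30 min at room temperature.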
# [5] = qHTS assay to identify small molecule agonists of the retinoic acid receptor (RAR) signaling pathway (AID 1159553); note: potency is the fitted concentration of half-maximal effect
# Procedure, shortened: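 Luminescence was measured 30 min after luciferase reagent addition at room temperature. Before that, C3RL4 reporter cells (1,000 per well, plated overnight) were treated with compound for 6 hr at 37 C and 5% CO2.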
# [6] = target: Luciferin 4-monooxygenase (Photinus pyralis) (UniProt P08659); experiment: qHTS assay to identify small molecule inhibitors of firefly luciferase (AID 1224835); note: nearly all actives have a fitted effect of over 25% in size; note: potency is the fitted concentration of half-maximal effect
# Sequence of Luciferin 4-monooxygenase (Photinus pyralis) (P08659 whole entry, looked up): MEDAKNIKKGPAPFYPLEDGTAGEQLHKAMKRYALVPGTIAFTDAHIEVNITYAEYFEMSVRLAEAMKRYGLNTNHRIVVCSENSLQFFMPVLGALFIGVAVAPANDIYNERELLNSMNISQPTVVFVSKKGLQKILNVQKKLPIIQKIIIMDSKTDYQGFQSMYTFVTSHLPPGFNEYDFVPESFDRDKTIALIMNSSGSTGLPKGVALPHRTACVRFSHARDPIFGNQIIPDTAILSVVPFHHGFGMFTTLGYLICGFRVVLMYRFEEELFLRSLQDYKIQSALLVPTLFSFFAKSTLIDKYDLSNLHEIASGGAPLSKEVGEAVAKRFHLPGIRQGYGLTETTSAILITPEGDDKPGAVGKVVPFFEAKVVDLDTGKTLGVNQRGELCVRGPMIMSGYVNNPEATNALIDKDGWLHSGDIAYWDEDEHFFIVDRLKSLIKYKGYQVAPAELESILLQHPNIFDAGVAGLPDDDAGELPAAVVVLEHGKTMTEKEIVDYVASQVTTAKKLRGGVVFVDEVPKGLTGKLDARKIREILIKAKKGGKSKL
# Procedure, shortened: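 Quantitative HTS format; KM concentrations of both substrates. Purified P. pyralis FLuc activity quantified from luminescence images.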
# [7] = qHTS assay to identify small molecule antagonists of the constitutive androstane receptor (CAR) signaling pathway - cell viability counter screen (AID 1224837); note: nearly all actives have a fitted effect of over 45% in size; note: potency is the fitted concentration of half-maximal effect
# Procedure, shortened: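 Cytotoxicity counter-screen: CellTiter-Fluor fluorescence after 23 h compound exposure (15-point qHTS) in double-stable HepG2-CYP2B6-hCAR cells, with 50 nM CITCO added.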
# [8] = target: Nuclear receptor subfamily 1 group I member 3 (Homo sapiens) (UniProt Q14994); experiment: qHTS assay to identify small molecule antagonists of the constitutive androstane receptor (CAR) signaling pathway (AID 1224838);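 note: HepG2 cells stably expressing hCAR with CYP2B6 luciferase reporter stimulated by CITCO; nearly all actives have a fitted effect of over 40% in size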
# Sequence of Nuclear receptor subfamily 1 group I member 3 (Homo sapiens) (Q14994 whole entry, looked up): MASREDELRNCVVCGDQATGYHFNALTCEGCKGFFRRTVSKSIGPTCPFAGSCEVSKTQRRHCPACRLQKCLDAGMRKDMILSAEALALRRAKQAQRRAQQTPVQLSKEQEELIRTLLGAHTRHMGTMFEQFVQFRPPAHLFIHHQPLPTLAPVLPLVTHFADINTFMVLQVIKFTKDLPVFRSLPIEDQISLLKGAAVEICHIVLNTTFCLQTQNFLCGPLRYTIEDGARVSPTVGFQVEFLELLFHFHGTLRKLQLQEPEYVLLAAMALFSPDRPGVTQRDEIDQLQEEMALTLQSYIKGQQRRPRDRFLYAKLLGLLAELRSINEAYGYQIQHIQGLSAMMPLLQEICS
# Procedure, shortened: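 Antagonism measured as luciferase signal (ONE-Glo, 30 min, room temperature) in CAR-stimulated cells: HepG2-CYP2B6-hCAR double-stable line exposed 24 hr at 37 C to compound in a 15-point series plus 50 nM CITCO.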
# [9] = qHTS assay to identify small molecule antagonists of the estrogen related receptor signaling pathway with the pleiotropic PPARgamma coactivator (PGC) from Tox21 10K library - cell viability counter screen (AID 1224840; active = well fitted cell-killing curve with a large enough effect in the repeat runs, not every such curve was filed as active; note: nearly all actives have a fitted effect of over 40% in size)
# Procedure, shortened: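 Counter-screen for cytotoxicity: after 17.5 h compound exposure at 37 C, CellTiter-Fluor reagent added to PGC/ERR cells for 30 min and fluorescence read. Cells were seeded at 2,000 per well 6 h before dosing.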
# [10] = qHTS assay to identify small molecule antagonists of the estrogen related receptor signaling pathway with the pleiotropic PPARgamma coactivator (PGC) from Tox21 10K library (AID 1224841; call rule not given here; note: series mostly up to about 92 µM; actives are mostly falling curves and most rising ones were filed inactive; nearly all actives have a fitted effect of over 50% in size)
# Procedure, shortened: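 Luminescence (One-Glo, 30 min at room temperature) after 18 h compound treatment at 37 C of PGC/ERR reporter cells plated at 2,000 cells/well and settled 6 h beforehand.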
# [11] = qHTS assay to identify small molecule agonists of the estrogen related receptor signaling pathway with the pleiotropic PPARgamma coactivator (PGC) from Tox21 10K library (AID 1224842); note: nearly all actives have a fitted effect of over 15% in size
# Procedure, shortened: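 PGC/ERR reporter cells (NTP line) were seeded 2,000 per well, rested 6 h at 37 C/5% CO2, then pin-dosed with compounds in DMSO for 18 h at 37 C; luciferase read by One-Glo luminescence after 30 min at room temperature.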
# [12] = qHTS assay to identify small molecule antagonists of the estrogen related receptor (ERR) signaling pathway from Tox21 library - cell viability counter screen (AID 1224834); note: nearly all actives have a fitted effect of over 30% in size; note: potency is the fitted concentration of half-maximal effect
# Procedure, shortened: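 CellTiter-Fluor fluorescence, read after 30 min at 37 C, measures viability of ERR cells. Cells plated at 2,000/well and incubated 6 h before pin-tool compound addition, then exposed 17.5 hours at 37 C.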
# [13] = qHTS assay to identify small molecule agonists of the constitutive androstane receptor (CAR) signaling pathway - cell viability counter screen (AID 1224836); note: nearly all actives have a fitted effect of over 45% in size; note: potency is the fitted concentration of half-maximal effect
# Procedure, shortened: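 Fluorescence from CellTiter-Fluor indicates live cells after 23 h exposure. The human hepatoma line expresses hCAR and a CYP2B6-2.2kb reporter. Incubation medium contains 0.75 uM PK11195 (final).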
# [14] = target: Nuclear receptor subfamily 1 group I member 3 (Homo sapiens) (UniProt Q14994); experiment: qHTS assay to identify small molecule agonists of the constitutive androstane receptor (CAR) signaling pathway (AID 1224839); note: nearly all actives have a fitted effect of over 15% in size; note: potency is the fitted concentration of half-maximal effect
# Procedure, shortened: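 Stable hCAR/CYP2B6-2.2kb HepG2 line in DMEM with 10% FBS; compounds (15 concentrations) and 0.75 uM PK11195 final, 24 h at 37 C/5% CO2, then ONE-Glo luminescence after 30 min.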
# [15] = target: Thyrotropin receptor (Homo sapiens) (UniProt P16473); experiment: qHTS assay to identify small molecule agonists of the thyroid stimulating hormone receptor (TSHR) signaling pathway (AID 1224843; calls by dose curve; note: nearly all actives have a fitted effect of over 45% in size; note: potency is the fitted concentration of half-maximal effect)
# Sequence of Thyrotropin receptor (Homo sapiens) (P16473 whole entry, looked up): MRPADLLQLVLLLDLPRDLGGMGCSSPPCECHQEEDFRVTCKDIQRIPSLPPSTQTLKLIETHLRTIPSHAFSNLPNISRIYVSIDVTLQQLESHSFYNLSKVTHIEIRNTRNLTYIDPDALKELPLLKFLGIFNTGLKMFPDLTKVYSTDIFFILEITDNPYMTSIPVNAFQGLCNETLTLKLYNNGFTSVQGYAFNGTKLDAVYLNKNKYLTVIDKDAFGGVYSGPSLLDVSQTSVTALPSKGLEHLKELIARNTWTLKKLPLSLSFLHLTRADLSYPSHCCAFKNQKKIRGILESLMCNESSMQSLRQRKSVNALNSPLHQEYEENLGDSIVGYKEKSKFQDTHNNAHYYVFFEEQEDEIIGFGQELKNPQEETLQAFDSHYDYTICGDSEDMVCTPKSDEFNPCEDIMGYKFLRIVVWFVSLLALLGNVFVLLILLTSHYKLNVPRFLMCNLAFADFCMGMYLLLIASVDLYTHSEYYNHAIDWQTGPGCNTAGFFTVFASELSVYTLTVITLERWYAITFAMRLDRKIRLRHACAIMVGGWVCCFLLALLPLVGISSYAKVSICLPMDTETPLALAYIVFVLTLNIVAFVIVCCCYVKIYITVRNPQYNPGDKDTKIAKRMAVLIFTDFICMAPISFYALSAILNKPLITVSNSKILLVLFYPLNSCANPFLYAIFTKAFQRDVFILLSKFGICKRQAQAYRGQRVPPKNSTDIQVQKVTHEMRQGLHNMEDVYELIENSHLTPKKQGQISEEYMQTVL
# Procedure, shortened: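 Compounds are titrated over 15 concentrations, in triplicate, onto TSHR-HEK293 cells seeded at 800/well. Plates sit 30 min at room temperature before cAMP-d2 and anti-cAMP cryptate are added; signal is read after a further hour.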
SMILES,Potency [1],outcome [2],outcome [3],outcome [4],Potency [5],Potency [6],Potency [7],outcome [8],outcome [9],Potency [10],outcome [11],Potency [12],Potency [13],Potency [14],Potency [15]
C#CC(C)N(C)C(=O)Nc1ccc(Cl)cc1 (configuration not stated),inactive,inactive,inactive,inactive,38.5 µM (active),63.2 µM (active),inactive,inactive,inactive,inactive,inactive,–,–,–,–
O=C(OCC(COC(=O)c1cccnc1)(COC(=O)c1cccnc1)COC(=O)c1cccnc1)c1cccnc1,inactive,inactive,inactive,inactive,–,inactive,inactive,inactive,inactive,–,–,inactive,inactive,inactive,inactive
CCCCOC(=O)c1ccccc1,inactive,inactive,inactive,inactive,inactive,–,inactive,–,inactive,inactive,inactive,–,–,–,inactive
O=C(Nc1ccc(Cl)c(Cl)c1)C1CC1,inactive,inactive,inactive,inactive,inactive,–,inactive,inactive,inactive,inactive,inactive,inactive,–,–,inactive
O=C1c2ccccc2C(=O)c2cc(S(=O)(=O)O)ccc21,inactive,inactive,inactive,inactive,inactive,–,inactive,inactive,inactive,–,–,inactive,inactive,inactive,inactive
Nc1cccc(O)c1,inactive,inactive,inactive,inactive,inactive,–,inactive,inactive,inactive,–,–,–,inactive,inactive,inactive
CC(C)C(=O)OCCc1ccccc1,inactive,inactive,inactive,inactive,inactive,–,inactive,–,inactive,–,–,inactive,–,–,inactive
CC(=O)Nc1cccc(C)c1,inactive,inactive,inactive,inactive,inactive,–,inactive,–,inactive,–,–,–,inactive,–,inactive
Nc1ccc([N+](=O)[O-])c(N)c1,inactive,inactive,inactive,inactive,inactive,–,47.3 µM (active),inactive,–,inactive,inactive,47.3 µM (active),53.1 µM (active),inactive,inactive
O=C(NCCc1c[nH]c2ccccc12)c1cccnc1,inactive,inactive,inactive,inactive,21.1 µM (active),–,inactive,–,inactive,–,–,inactive,–,–,inactive
O=C(NCC(O)CO)c1c(I)c(C(=O)NCC(O)CO)c(I)c(N(CCO)C(=O)CO)c1I (configuration not stated),inactive,inactive,inactive,inactive,inactive,–,inactive,inactive,inactive,–,–,–,inactive,inactive,inactive
CCCCCCCCC1CCC(=O)O1 (configuration not stated),inactive,inactive,inactive,inactive,–,inactive,inactive,inactive,inactive,inactive,inactive,inactive,inactive,30.6 µM (active),inactive
O=P(O)(O)OP(=O)(O)O,inactive,inactive,inactive,inactive,inactive,–,inactive,inactive,inactive,–,–,inactive,inactive,inactive,inactive
CC(=O)OC(C)OC(=O)C(C)c1ccc(-c2ccccc2)c(F)c1 (configuration not stated),inactive,inactive,inactive,inactive,inactive,–,inactive,–,inactive,–,–,inactive,inactive,inactive,inactive
O=C(O)c1cc(Cl)cc([N+](=O)[O-])c1Cl,inactive,inactive,inactive,inactive,–,inactive,inactive,inactive,inactive,inactive,inactive,inactive,inactive,inactive,inactive
O=C(OCC1(COC(=O)c2cccnc2)CCCC(COC(=O)c2cccnc2)(COC(=O)c2cccnc2)C1O)c1cccnc1,inactive,inactive,inactive,inactive,inactive,inactive,inactive,inactive,inactive,–,–,–,inactive,inactive,inactive
O=C1c2cccc3c2[C@H](CCC3)CN1[C@@H]1CN2CCC1CC2,inactive,inactive,inactive,inactive,inactive,inactive,inactive,–,inactive,inactive,–,–,inactive,–,inactive
O=C(/N=N/C(=O)OCc1ccccc1)OCc1ccccc1,inactive,inactive,inactive,inactive,–,–,inactive,inactive,inactive,–,–,inactive,inactive,–,24.3 µM (active)
O=C(O)c1cc(Br)c(O)c(Br)c1,inactive,inactive,inactive,inactive,–,inactive,inactive,–,inactive,inactive,inactive,inactive,inactive,–,inactive
C=Cc1ccccn1,inactive,inactive,inactive,–,inactive,inactive,inactive,inactive,inactive,–,–,inactive,inactive,inactive,inactive
